Compound activity deposited in PubChem BioAssay by National Center for Advancing Translational Sciences (NCATS).
Marburg entry inh: Marburg virus entry inhibition | Marburg virus pseudotyped entry inhibition, cell reporter | Potency, µM (series often up to 37.8 µM), usual class: inhibitors | actives 1.8% (n = 300,000) | AID 540276; calls by dose curve; tested in HEK293 cells
LASV entry inh: inhibitors of Lassa virus binding or cell entry; Lassa virus pseudotype entry inhibition, cell reporter; Potency, µM (top dose mostly 37.9 µM), hits mostly inhibitors; actives 1.2% (n = 300,000); AID 540256; calls by dose curve; tested in HEK293 cells; also: nearly all actives have a fitted effect of over 50% in size
Vaccinia Venus: vaccinia inhibition (Venus reporter). Vaccinia virus Venus reporter expression, fluorescence. Potency, µM (doses to about 36.5 µM), most hits filed as inhibitors. actives 0.46% (n = 330,000). AID 720580; calls by dose curve; tested in A549 cells; also: nearly all actives have a fitted effect of over 30% in size
VACV mCherry inh: inhibitors of vaccinia virus infection (mCherry reporter signal). Vaccinia virus mCherry reporter infection, fluorescence. Potency, µM (highest dose often 36.5 µM), usual class: inhibitors. actives 0.63% (n = 310,000). AID 720579; calls by dose curve; tested in A549 cells; also: nearly all actives have a fitted effect of over 35% in size
FMDV inh: blocks foot and mouth disease virus | AID 1159524 | FMDV antiviral cell-based qHTS | Potency, µM (titrated, usually from 57.9 µM), hits mostly inhibitors | actives 1.2% (n = 410,000); calls by dose curve; tested in HEK293T cells; also: read-out not given here; nearly all actives have a fitted effect of over 45% in size
HCMV inh: human cytomegalovirus inhibition; activity change, negative = inhibition, % at 57.5 µM; actives 4.5% (n = 410,000); AID 1259415; HFF cells, HCMV-luciferase reporter, 72 h; stronger effect = lower value; in the data active = activity change below about -60%; inconclusive = no clear call, values can overlap the other calls; inactive = above about -39%
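Human foreskin fibroblasts infected with luciferase-reporter HCMV at MOI 1 PFU/cell, compounds at two doses. Luciferase measured 72 h post infection; normalized to buffer-only basal and Salinomycin (10uM) controls.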
Numbers stand for hits; – = inactive; ? = inconclusive; · = no result shown; + = active, no number; ! = not confirmed by another sample; [ ] = remark or other dose. Most compounds without a hit are left out; they make up all but 6.5% or so of the library.

SMILES	Marburg entry inh	LASV entry inh	Vaccinia Venus	VACV mCherry inh	FMDV inh	HCMV inh
COc1ccc(NC(=O)CSc2nc3ccccc3n2CC(=O)NCc2ccc(F)cc2)cc1	·	–	–	–	–	–
COc1ccc(-c2[nH]c(-c3ccc(Cl)cc3)nc2SCC(=O)Nc2nccs2)cc1	–	–	–	–	–	-79
Cc1c(CCOC(=O)C23CC4CC(CC(C)(C4)C2)C3)sc[n+]1Cc1ccccc1	?	?	·	·	15.8µM	–
COc1ccc(Nc2cc(C(=O)NCCCN3CCN(c4ccc(OC)cc4)CC3)c3ccccc3n2)cc1	·	?	?	?	39.8µM	-74.7
O=C1/C(=C/c2ccc(Cl)cc2)SC(=S)N1CCC(=O)N1CCCCC1CCO (stereo unspecified)	·	·	·	·	–	-86.0
CCn1cc([N+](=O)[O-])c(C(=O)Nc2ccn(Cc3ccccc3)n2)n1	–	–	–	–	–	-74
COc1cc(/C=C(/C#N)c2nc(-c3cc4ccccc4oc3=O)cs2)cc([N+](=O)[O-])c1O	·	·	·	·	·	-87
C/C(=N\NC(=S)Nc1ccc(C)c(C)c1)c1ccc(N2CCOCC2)cc1	·	·	·	·	–	-61
COc1ccc(C(C)(O)c2nc(-c3cccc(C(F)(F)F)c3)cs2)cc1 (stereo unspecified)	·	·	–	–	–	-67
COC(=O)[C@H]1CC(=O)N[C@@H]1c1ccc(OC(C)C)c(OC)c1	·	·	·	·	·	–
COc1ccc(C(C)NCCC(c2ccc(OC(C)C)cc2)c2ccccc2OC)cc1 (stereo unspecified)	?	–	11µM	?	–	-97
COc1ccc(CCn2c(C)cc(C(=O)CSc3nc(N)cc(=O)[nH]3)c2C)cc1	?	?	?	–	18µM	-95
Cc1ccc(C(=O)Nc2ncc(Cc3ccc(SC(F)F)cc3)s2)cc1	–	?	?	–	–	-63
COC(=O)c1ccccc1NC(=O)CN1CCCCC1	?	?	+	+	–	–
FC(F)Oc1ccc(-n2cc(-c3ccccc3)[n+]3c2CCCCC3)cc1	?	?	–	–	?	–
CCCC(=O)N1CC(=O)Nc2ccc(Br)cc2C1c1ccc(F)cc1 (stereo unspecified)	11µM	–	–	–	–	–
O=C(CCl)N(CCCNC(=O)C(F)(F)F)c1ccc([N+](=O)[O-])cc1	–	–	–[7.34 µM]	–[7.34 µM]	20µM	-101
Cc1ccc(CNc2nc(N)c([N+](=O)[O-])c(NCc3ccccc3)n2)cc1	–	–	–	–	–	-61.2
CC1=Nc2cc(C(=O)NCCCOC(C)C)ccc2Sc2ccc(C)cc21	?	?	?	?	–	-76
CCCCC(=O)N(Cc1ccc(-c2ccccc2-c2nn[nH]n2)cc1)[C@@H](C(=O)O)C(C)C	·	·	–	–	–	·
Cc1ccc(S(=O)(=O)NC(=O)Cn2nnc(-c3ccccc3)c2COc2ccc3ccccc3c2)cc1	·	·	–	–	–	–
CC(C)COC(=O)c1cccc2c1-c1ccccc1/C2=N\O	?	?	?	?	–	–
COc1cc(OC)cc(-c2cc3nc(C)c(CCC(=O)NCc4ccc(Cl)cc4)c(C)n3n2)c1	4.5µM	?	–	–	13µM	-61
CCC(C)c1ccccc1OCC(=O)NN1C(=O)c2ccccc2C1=O (stereo unspecified)	?	–	–	–	–	–
COC(=O)c1ccc(-c2cccc3c2OC(CNC(=O)c2ccc4c(c2)OCCO4)C3)nc1 (stereo unspecified)	·	·	?	?	–	·
SMILES	Marburg entry inh	LASV entry inh	Vaccinia Venus	VACV mCherry inh	FMDV inh	HCMV inh
CN(c1ccccc1)S(=O)(=O)c1cccc(NC(=O)C2CC(=O)N(Cc3ccccc3)C2)c1 (stereo unspecified)	·	·	·	·	?	–
CCOC(=O)C1CCCN(C(=O)c2cnn(-c3ncc4c(n3)-c3ccccc3CCC4)c2C2CC2)C1 (stereo unspecified)	·	·	–	–	–	·
O=c1[nH]c(=O)n(C2CC(O)C(CO)O2)cc1F (stereo unspecified)	·	·	?	?	–	·
CC(C)CC(=O)NC(c1cccs1)c1ccc2cccnc2c1O (stereo unspecified)	10µM	?	?	6.3µM	–	·
CCC1(c2ccc(Cl)cc2)NC(=O)N(Cc2ccc(C(=O)OC)cc2)C1=O (stereo unspecified)	8.91µM	?	–	–	?	?
CCCCCCc1cc2cc(C(=O)Nc3ccccc3)c(=O)oc2cc1O	2µM	3.55µM	–	–	?	-100.1
Cc1ccc(-n2c(-c3ccco3)nc3c(cnn3-c3ccc(C)cc3)c2=O)cc1	?	?	–	–	28µM!	–
O=S1(=O)N[C@@H](c2ccccc2)COc2cc(Br)ccc21	·	–	–	–	–	–
CC(C)c1c(C(=O)N(C)CC2CCCN(C)C2)cnn1-c1nccc(-c2cccs2)n1 (stereo unspecified)	·	·	–	–	–	·
COc1cc(NC(=O)COn2nnc3ccc(S(C)(=O)=O)cc32)cc(OC)c1	–	?	–	–	–	-68.0
O=C(O)c1ccc(Cn2cc(/C=C\[N+](=O)[O-])c3ccccc32)o1	·	·	·	·	–	–
O=C(CN1CCCCCCC1)Nc1cccc(Cl)c1Cl	·	·	·	·	–	-65
COc1ccc(C(=O)OCc2nnc(-c3ccccc3)o2)cc1S(=O)(=O)N1CCOCC1	?	–	–	–	–	–
CC(=O)Nc1nonc1-c1nnc(SCC(=O)Nc2ccccc2)n1-c1ccccc1	–	–	–	–	–	–
CC(=O)c1ccccc1NC(C(=O)Nc1ccc2c(c1)OCCO2)c1cccs1 (stereo unspecified)	·	·	·	·	·	-63.8
COc1ccc2nc(N3C(=O)CNC3=S)sc2c1	?	–	–[7.34 µM]	–[7.34 µM]	–	-69
COc1cc(OC)c(OC)cc1/C=c1\[nH]c(=O)/c(=C/c2cc(OC)c(OC)cc2OC)[nH]c1=O	·	·	–	–	·	·
CCc1ccc(-c2nc(SCC(=O)N(CCOC)c3c(N)n(Cc4ccccc4)c(=O)[nH]c3=O)n[nH]2)cc1	–	?	–	–	–	-79
Cc1ccc(Cn2ccc(NC(=O)c3cc(C)on3)n2)cc1	?	–	–	–	–	–
O=S1(=O)CCOC[C@H](Cc2ccccc2)N1Cc1cccc(F)c1	·	·	–	–	–	–
CN(C)CC[C@@H](c1ccc(Cl)cc1)c1ccccn1	5.6µM!	–	–	–	–	?
CC(C)C1C(=O)N(Cc2cn(CC3CCCCC3)nn2)CCS(=O)(=O)N1Cc1ccc(-c2ccc(Cl)cc2)cc1 (stereo unspecified)	·	?	?	10µM	–	–
O=C(Nc1ccc(NC(=O)N2CCN(c3ccccc3O)CC2)cc1)N1CCN(c2ccccc2O)CC1	–	?	–	?	–	–
COc1ccc(CNC(=O)Nc2ccc3c(c2)N(C)C(=O)c2ccccc2S3)cc1OC	–	–	–	–	?	?
CC(C)(C)NC(=O)C(c1c[nH]c2ccccc12)N(C(=O)Cn1nnc(-c2ccc(Cl)cc2)n1)c1ccccc1F (stereo unspecified)	?	?	?	–	–	?
SMILES	Marburg entry inh	LASV entry inh	Vaccinia Venus	VACV mCherry inh	FMDV inh	HCMV inh
CSCCNCc1c(C(=O)N2CCOCC2)nc2c(C)cccn12	–	–	–	–	–	–
CSCCC(C(=O)Nc1c(C)cccc1C)n1c(-c2cc(C)cs2)nc2ccccc21 (stereo unspecified)	·	·	–	–	–	–
COc1ccc(/C=C/C(=O)c2ccc3c4c(cccc24)CC3)cc1	–	?	?	?	–	–
CCOc1ccc(N(CC(=O)NCCc2ccc(C)cc2)S(=O)(=O)c2c(C)noc2C)cc1	·	·	·	·	–	-69
CCN(CC)c1ccc(/C=C(\C#N)C(=O)c2ccc(Br)cc2)cc1	?	?	–	–	–	-64.6
COc1ccc(-c2cc(-c3ccc(C)cc3)n[nH]2)c(O)c1	·	·	–	–	–	–
COc1ccc(CC(N)c2csc(Nc3ncccn3)n2)cc1 (stereo unspecified)	·	·	?	13µM	–	?
CC(=O)c1ccc(N2CCN(C(=O)c3n[nH]c4ccccc34)CC2)cc1	?	–	–	–	?	–
Cn1nc(C(F)(F)F)c2cc(NC(=O)OCc3ccc(C(C)(C)C)cc3)sc21	?	?	–	–	22µM	–
COc1ccc(CC(=O)N2CC3ON=C(c4c(F)cccc4Cl)C3C2)cc1 (stereo unspecified)	·	·	·	·	·	–
COc1cc(NC(=O)c2ccc(C(C)(C)C)cc2)c(OC)cc1NC(=O)CN1CCCCC1	?	10µM	–	–	?	?
